Hits are enriched below; roughly 3.6% of the tested compounds scored in any of these assays.
Mm-Cpn inhibitor: inhibitors of Methanococcus maripaludis chaperonin TRiC (MmCpn). actives 0.031% (n = 330,000). AID 504842. purified Mm-Cpn ATPase, ADP Transcreener TR-FRET. Potency, µM (titrated, usually from 76.9 µM), inactives show top-dose activity, negative = inhibition, usual class: inhibitors; further: on the % scale 0 is the no-effect control and ±100 the full control effect; nearly all actives have a fitted effect of over 80% in size
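Quantitative HTS used 25 nM Mm-CPN and 10 uM ATP in magnesium/KCl Tris buffer, pH 7.4, with 1 mM DTT. Hydrolysis ran 30 min at 37°C; ADP was read by HTRF.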
aSyn yeast inh: alpha-synuclein toxicity inhibition in yeast; AID 652106; Potency, µM (top dose mostly 46.1 µM), for the others: at the highest dose growth rescue (activation), usual class: activators; actives 0.14% (n = 370,000); Yeast expressing alpha-synuclein, growth rescue, BacTiter-Glo, 24 h; further: % of control where 0% means no effect; nearly all actives have a fitted effect of over 65% in size
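Screening used galactose-induced yeast with toxic alpha-synuclein levels, exposed to compound for 24 hr at 30 deg C. Cell growth, read with BacTiter-Glo luminescence, gave the measured signal.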
ClpP mod: qHTS Assay for Activators of ClpP; AID 651965, 2013; Potency, µM (top dose mostly 57.5 µM), inactives show at the top dose activity change, negative = active; purified B. subtilis ClpP, FRET peptide cleavage, 20 min; actives 1.9% (n = 340,000); ATP-dependent Clp protease proteolytic subunit (Bacillus subtilis (strain 168)), P80244; active means well fitted falling curve with a large enough effect; inconclusive means small, poorly fitted or top-dose-only effect; inactive means no such curve, though single readings can be large or run the other way; further: the source files actives as falling curves though it sought activators and does not explain the sign; nearly all actives have a fitted effect of over 65% in size
Target sequence (P80244 whole entry, looked up): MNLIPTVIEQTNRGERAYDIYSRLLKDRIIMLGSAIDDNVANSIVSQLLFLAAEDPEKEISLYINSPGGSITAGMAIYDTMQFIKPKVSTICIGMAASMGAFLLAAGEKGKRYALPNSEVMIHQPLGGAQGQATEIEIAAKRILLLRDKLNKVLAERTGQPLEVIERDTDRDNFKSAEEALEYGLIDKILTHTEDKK
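ClpP 10 microg/mL final, pH 8 Tris/KCl buffer with BSA, glycerol, Tween-20; compound pinned in; FRET-FV substrate; RT 20 min; Ex320/Em430; ΔFRET vs ADEP 5.8 microM, DMSO, no enzyme.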
FUS yeast rescue: FUS proteinopathy suppression in yeast | S. cerevisiae FUS-expressing, growth rescue, OD600, 24 h | Potency, µM (series often up to 76.6 µM), most hits filed as activators | actives 0.24% (n = 390,000) | AID 1347120;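 further: plate controls were DMSO vehicle for no effect and reference control for full effect; nearly all actives have a fitted effect of over 55% in size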
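Toxicity suppression screen in FUS-yeast. Cells induced with 2% galactose, starting OD 0.005, treated 24hr at 30C with compounds at multiple final concentrations; growth by OD600.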
Abeta yeast res: restores growth of yeast expressing A-beta42 peptide | yeast expressing A-beta42, growth rescue, OD600, 48 h; response scale: 0% DMSO, 100% iron-clioquinol control | Potency, µM (doses to about 46.1 µM), most hits filed as activators | actives 0.063% (n = 410,000) | AID 1347071; further: nearly all actives have a fitted effect of over 55% in size
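Growth rescue measured by 600 nm absorbance after 48 h yeast culture at 30 C with compound. Values normalized between DMSO and an equimolar ferric chloride plus clioquinol control.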
TDP43 rescue: TDP-43 toxicity inhibition in yeast | AID 652104 | actives 1.8% (n = 410,000) | TDP-43 expressing yeast growth rescue, BacTiter-Glo, 24 h | Potency, µM (doses to about 46.1 µM), inactives show top-dose growth rescue (activation), actives largely listed as activators; further: % of control where 0% means no effect; nearly all actives have a fitted effect of over 50% in size
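Growth rescue of TDP-43-toxic yeast measured as ATP luminescence (BacTiter-Glo). Cells grown to mid-log in raffinose, induced in galactose at OD600=0.02, exposed to compound 24 hr at 30 deg C.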
Numbers without * were called inactive; i = inactive; ? = inconclusive; . = no result given; [ ] = remark or other dose. Unless noted, the call rests on the fitted dose curve; in most records, active means well fitted curve in the direction sought with a large enough effect; inconclusive means small, poorly fitted or top-dose-only effect, or another doubt; inactive means no such curve, though single readings can be large; an effect the other way counts as inactive or inconclusive. Potency means the concentration at half of the fitted maximal effect.

SMILES	Mm-Cpn inhibitor	aSyn yeast inh	ClpP mod	FUS yeast rescue	Abeta yeast res	TDP43 rescue
CCOC(=O)c1cc(C)n(CC2CCC(C(=O)Nc3ccccc3OC)CC2)c1C (centres undefined)	.	.	0%	?	i	8%
COc1ccc(-c2nc3c(C)cc(Br)cn3c2Cc2cccc(Cl)c2)cc1OC	.	5%	-9%	?	i	32µM*
C(=C1c2ccccc2Oc2ccccc21)c1ccccc1	.	-7%	-8%	.	.	.
COc1cccc(C2CC(c3cccs3)=NN2C(=O)CSc2nc3ccccc3o2)c1OC (centres undefined)	-1%	0%	8.9µM*	i	i	0%
Clc1ccccc1C(c1ccccc1)(c1ccccc1)n1ccnc1	1%	?	-4%	i	i	?
COc1ccc(Cn2c(=O)sc3ccccc3c2=O)cc1	1%	?	.	i	i	11µM*
CCOc1cc(S(=O)(=O)NCC2OCCc3ccccc32)c(OCC)cc1-n1cnnn1 (centres undefined)	0%	3%	13µM*	i	i	-5%
COc1ccc(NC(=O)CN(c2ccc(C)cc2)S(=O)(=O)c2cccc3nonc23)cc1OC	.	.	0%	i	i	20%
O=Cc1c(Cl)nc2ccccn12	3%	-5%	.	i	i	-25%
O=C1CC2(CCN(C(=O)c3ccccc3Br)CC2)Oc2ccccc21	-3%	10%	28µM*	i	i	?
COc1ccc(NC(=O)C2CCC(CNS(=O)(=O)c3cccc4nsnc34)CC2)cc1OC (centres undefined)	.	.	-3%	i	i	13%
NC(=O)[C@@H]1CC2(CC(c3cccc(NC(=O)CC(c4ccccc4)c4ccccc4)c3)=NO2)CN1C(=O)c1ccc(Cl)cc1 (some centres undefined)	-1%	0%	-9%	28µM*	i	-9%
CN(C)c1nc(N(C)C)nc(N(C#N)CCOc2ccccc2)n1	2%	17%	-2%	i	i	-2%
Cc1ccc(NC(=O)Cn2c(=O)oc3cc(S(=O)(=O)N4CCCCC4)ccc32)c(Cl)c1	.	.	0%	i	i	9%
Cc1nc2c(C(=O)NC(C)c3ccccc3)cnn2c(C)c1Cc1ccccc1 (centres undefined)	.	.	32µM*	?	i	29%
COC(=O)C(CC(C)C)Oc1ccc2c(C)cc(=O)oc2c1 (centres undefined)	1%	-1%	16µM*	i	i	25%
Cn1c2ccccc2c(=O)c2ccc(C#Cc3ccc(N)cc3)cc21	-6%	14%	3%	?	i	11µM*
COc1ccc(NC(=O)CSC2=Nc3ccccc3C3=NC(CC(=O)NCCc4ccccc4)C(=O)N23)cc1 (centres undefined)	.	.	-4%	i	i	?
O=C(/C=C/c1ccco1)NC(=S)Nc1ccccc1N1CCOCC1	-1%	2%	2%	i	i	25µM*
O=C(CSCc1cccc(Br)c1)N=Nc1c(O)[nH]c2ccccc12	1%	-6%	-1%	i	i	22µM*
COCc1cc(C)nc(N2CCN(c3ccccc3)CC2)c1C#N	0%	-12%	-10%	i	i	5%
CC(C)[C@@H]1Cc2[nH][nH]c(=O)c2[C@H](c2ccc(F)cc2)O1	.	-9%	1%	i	i	11µM*
O=C(C(=Cc1ccc(F)cc1)c1ccccc1)c1ccc(O)cc1	.	-57%	-2%	.	i	9%
COc1ccc(Cl)cc1NS(=O)(=O)c1ccc2[nH]c3c(c2c1)CCCC3	.	.	-7%	i	i	13µM*
CC1Cc2ccccc2N1C(=S)NC(=O)C1(C)CC1(Cl)Cl (centres undefined)	0%	-6%	.	i	13µM*	?
CCc1ccccc1S(=O)(=O)Cc1ccc(C(=O)NCc2ccc(Cl)cc2)o1	.	.	-2%	i	i	35µM*
O=C(CSc1nc2ccccc2n1Cc1ccccc1)NN=Cc1c[nH]c2ccccc12	.	.	.	i	.	.
Cc1ccc(S(=O)(=O)N2[C@@H](c3ccc(F)cc3)C(C(=O)O)=CC[C@H]2c2ccc3c(c2)OCO3)cc1	1%	-14%	-5%	i	i	18µM*

Compound activity: PubChem, National Center for Advancing Translational Sciences (NCATS)
